Drawing on PubChem BioAssay (NCI), this text covers growth for 14 compounds.

This is part of a sample that, as a whole, favours compounds with a hit. Of some 83,000 tested, about 20% had one in any assay.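 Testing used 96-well plates and a 48-hour single-concentration exposure. Example: -40 means 40% of the starting cells died.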 Unmarked numbers belong to inactive results. Active and inactive are the calls of the source. Rule for the calls: active = growth percent below 10; inactive = the rest.

This experiment has as its system LOX IMVI melanoma. Briefly: NCI-60 one-dose screen, 48 h (100 = growth as untreated, 0 = no growth, -100 = all killed). The following applies: 10 µM unless noted.
As for `c1ccc(Cn2cnc3ccc(-c4nc(-c5ccc6c(c5)ncn6C5CCCCC5)cn5ccnc45)cc32)cc1`, the growth was -87% (active).
The result for `N/C(=N\C(N)=N\c1nc2ccccc2s1)c1cccc(Cl)c1` reads 44.1%.
For `O=C(Cc1ccccc1)NNc1nc(Cl)nc(N2CCN(C(c3ccccc3)c3ccccc3)CC2)n1`, the growth was 61.9%.
The result for `CCN(CC)c1ccc(C(=O)c2ccccc2)cc1` reads 100%; that for `O=C(Nc1ncc(Cc2cc(Cl)ccc2Cl)s1)c1cccs1`, 43.3%; that for `COc1cc(C2C3CC4CCCC[C@H]4N3[C@@]3(C(=O)Nc4cc(Cl)ccc43)C2C(=O)c2nc3ccccc3[nH]2)cc(OC)c1OC` (some centres undefined), 58.8%.
Regarding `CC(=O)[C@@H]1CC[C@]2(C(N)=O)CC[C@]3(C)[C@H](CC[C@@H]4[C@@]5(C)CCCNC(C)(C)[C@@H]5CC[C@]43C)[C@@H]12`, the growth is 84.4%.
In the case of `Cc1cccc(C)c1N=c1oc2ccc(Cl)cc2nc1-c1ccccc1O` it was 87.9%; in that of `O=S(=O)(NCCCNc1nccc(-c2c(-c3cccc(O)c3)nc3occn23)n1)c1ccc(Cl)cc1`, 44.4%; in that of `N#C/C(=C\c1ccc([N+](=O)[O-])s1)c1nc2cc(Br)ccc2s1`, -54.1% (active).
`Oc1ccc(C(c2ccc(O)cc2)c2ccc(Br)cn2)cc1`: the growth was -12.2% (active).
In the case of `Cc1nc2sccn2c1-c1cn2ccsc2n1` it was 98.4%; in that of `CCOC(=O)/C(C#N)=C1/NNC(=Nc2cccnc2)S1`, 95.7%; in that of `O=S(=O)(NCCCNc1nccc(-c2c(-c3cccc(F)c3)nc3sccn23)n1)c1cccc2ccccc12`, 20.9%.
